Results on 14 compounds are retold here after ChEMBL document CHEMBL2218924, “A broad activity screen in support of a chemogenomic map for kinase signalling research and drug discovery” (Biochem J, 2013).

The target of assay [1] is T1, CDK9/cyclin T1 (Homo sapiens) (UniProt O60563+P50750). The note with it: at 1 µM.
The target of assay [2] is T1, CDK9/cyclin T1 (Homo sapiens). The note with it: at 10 µM.
The target of assay [3] is T2, Serine/threonine-protein kinase Chk1 (Homo sapiens) (UniProt O14757).
T2 sequence (whole entry): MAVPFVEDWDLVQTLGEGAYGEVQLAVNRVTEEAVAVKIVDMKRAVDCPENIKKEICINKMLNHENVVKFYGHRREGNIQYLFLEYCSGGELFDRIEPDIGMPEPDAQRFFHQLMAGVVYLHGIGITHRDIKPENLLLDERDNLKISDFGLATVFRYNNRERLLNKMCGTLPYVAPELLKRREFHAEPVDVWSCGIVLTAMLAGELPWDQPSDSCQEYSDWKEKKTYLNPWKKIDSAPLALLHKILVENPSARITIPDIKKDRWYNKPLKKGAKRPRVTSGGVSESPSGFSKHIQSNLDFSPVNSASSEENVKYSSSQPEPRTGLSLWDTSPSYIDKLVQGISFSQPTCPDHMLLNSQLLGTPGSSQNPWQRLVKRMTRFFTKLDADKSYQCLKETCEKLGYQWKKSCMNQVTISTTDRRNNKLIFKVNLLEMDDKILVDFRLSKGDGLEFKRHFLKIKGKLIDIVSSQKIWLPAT
The note with it: at 1 µM.

Assay [4] concerns the target T2, Serine/threonine-protein kinase Chk1 (Homo sapiens). The note with it: at 10 µM.
Assay [5] addresses Serine/threonine-protein kinase Chk2 (Homo sapiens) (UniProt O96017). The note with it: at 1 µM.
For assay [6] the target is unchanged. The note with it: at 10 µM.
The target of assay [7] is Casein kinase I isoform gamma-1 (Homo sapiens) (UniProt Q9HCP0). The note with it: at 1 µM.
Assay [8] has the same target. The note with it: at 10 µM.
The target of assay [9] is Casein kinase I isoform delta (Homo sapiens) (UniProt P48730). The note with it: at 1 µM.
Assay [10] shares this target. The note with it: at 10 µM.
For assay [11], the target named is T3, Casein kinase II (Homo sapiens) (UniProt P67870+P68400+P19784). The note with it: at 1 µM.
The target in assay [12] is T3, Casein kinase II (Homo sapiens). The note with it: at 10 µM.
The target of assay [13] is Casein kinase II subunit alpha' (Homo sapiens) (UniProt P19784). The note with it: at 1 µM.
Assay [14] shares this target. The note with it: at 10 µM.
Assay [15] deals with Dual specificity protein kinase CLK2 (Homo sapiens) (UniProt P49760). The note with it: at 1 µM.
The target is the same in assay [16]. The note with it: at 10 µM.
Assay [17] addresses Dual specificity protein kinase CLK3 (Homo sapiens) (UniProt P49761). The note with it: at 1 µM.
Assay [18] has the same target. The note with it: at 10 µM.
For assay [19], the target named is Tyrosine-protein kinase CSK (Homo sapiens) (UniProt P41240). The note with it: at 1 µM.
The target is the same in assay [20]. The note with it: at 10 µM.

T3 sequence (P19784 whole entry, looked up): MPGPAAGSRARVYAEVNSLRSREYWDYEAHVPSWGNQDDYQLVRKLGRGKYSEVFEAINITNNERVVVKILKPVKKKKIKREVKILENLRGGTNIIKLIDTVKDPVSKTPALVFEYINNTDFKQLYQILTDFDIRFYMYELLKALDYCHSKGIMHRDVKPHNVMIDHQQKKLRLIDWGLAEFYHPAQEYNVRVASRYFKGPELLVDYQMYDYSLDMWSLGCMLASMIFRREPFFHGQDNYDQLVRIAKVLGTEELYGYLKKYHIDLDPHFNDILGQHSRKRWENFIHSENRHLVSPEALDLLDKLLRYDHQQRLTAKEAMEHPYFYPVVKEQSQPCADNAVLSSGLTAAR
T3 sequence (P67870 whole entry, looked up): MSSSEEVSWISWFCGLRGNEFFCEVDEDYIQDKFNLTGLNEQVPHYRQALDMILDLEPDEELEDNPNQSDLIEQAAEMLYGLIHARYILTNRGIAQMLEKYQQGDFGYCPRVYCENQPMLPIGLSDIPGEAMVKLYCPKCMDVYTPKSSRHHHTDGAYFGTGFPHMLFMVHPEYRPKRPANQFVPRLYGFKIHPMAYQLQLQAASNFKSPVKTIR
T3 sequence (P68400 whole entry, looked up): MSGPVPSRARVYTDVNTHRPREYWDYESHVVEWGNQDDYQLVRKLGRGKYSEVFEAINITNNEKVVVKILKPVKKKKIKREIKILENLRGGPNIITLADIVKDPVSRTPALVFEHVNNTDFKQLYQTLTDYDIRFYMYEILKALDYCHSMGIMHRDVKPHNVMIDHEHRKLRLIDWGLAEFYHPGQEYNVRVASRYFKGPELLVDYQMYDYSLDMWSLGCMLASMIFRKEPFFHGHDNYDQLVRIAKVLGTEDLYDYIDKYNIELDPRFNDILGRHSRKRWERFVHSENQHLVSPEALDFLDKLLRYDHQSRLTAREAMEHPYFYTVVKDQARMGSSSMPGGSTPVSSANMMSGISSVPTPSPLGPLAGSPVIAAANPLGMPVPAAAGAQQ
Casein kinase II subunit alpha' (Homo sapiens), sequence (P19784 whole entry, looked up): as the sequence (P19784 whole entry, looked up) above
Casein kinase I isoform delta (Homo sapiens), sequence (P48730 whole entry, looked up, canonical isoform): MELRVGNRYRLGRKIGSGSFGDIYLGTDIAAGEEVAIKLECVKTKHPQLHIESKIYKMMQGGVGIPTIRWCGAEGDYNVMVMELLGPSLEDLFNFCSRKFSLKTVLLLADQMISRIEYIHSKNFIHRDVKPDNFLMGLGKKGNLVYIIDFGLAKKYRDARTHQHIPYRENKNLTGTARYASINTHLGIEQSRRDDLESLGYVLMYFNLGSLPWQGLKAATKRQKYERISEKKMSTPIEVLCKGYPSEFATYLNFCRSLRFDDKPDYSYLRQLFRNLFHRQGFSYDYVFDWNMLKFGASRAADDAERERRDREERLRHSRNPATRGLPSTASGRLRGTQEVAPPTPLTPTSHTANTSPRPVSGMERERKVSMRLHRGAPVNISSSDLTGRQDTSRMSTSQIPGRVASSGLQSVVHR
Dual specificity protein kinase CLK3 (Homo sapiens), sequence (P49761 whole entry, looked up): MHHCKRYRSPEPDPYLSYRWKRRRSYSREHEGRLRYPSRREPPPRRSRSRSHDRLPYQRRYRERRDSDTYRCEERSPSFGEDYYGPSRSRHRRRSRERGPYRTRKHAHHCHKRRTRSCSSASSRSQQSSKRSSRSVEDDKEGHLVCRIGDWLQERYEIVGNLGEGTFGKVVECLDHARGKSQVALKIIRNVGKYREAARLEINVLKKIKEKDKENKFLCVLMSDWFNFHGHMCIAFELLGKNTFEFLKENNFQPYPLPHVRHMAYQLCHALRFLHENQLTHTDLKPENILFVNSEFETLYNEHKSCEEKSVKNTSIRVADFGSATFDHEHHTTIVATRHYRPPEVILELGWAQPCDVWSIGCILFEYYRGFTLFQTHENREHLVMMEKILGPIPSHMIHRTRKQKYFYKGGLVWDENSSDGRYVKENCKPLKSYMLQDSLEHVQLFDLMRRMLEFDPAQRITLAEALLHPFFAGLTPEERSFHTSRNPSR
Tyrosine-protein kinase CSK (Homo sapiens), sequence (P41240 2-450 limits assumed): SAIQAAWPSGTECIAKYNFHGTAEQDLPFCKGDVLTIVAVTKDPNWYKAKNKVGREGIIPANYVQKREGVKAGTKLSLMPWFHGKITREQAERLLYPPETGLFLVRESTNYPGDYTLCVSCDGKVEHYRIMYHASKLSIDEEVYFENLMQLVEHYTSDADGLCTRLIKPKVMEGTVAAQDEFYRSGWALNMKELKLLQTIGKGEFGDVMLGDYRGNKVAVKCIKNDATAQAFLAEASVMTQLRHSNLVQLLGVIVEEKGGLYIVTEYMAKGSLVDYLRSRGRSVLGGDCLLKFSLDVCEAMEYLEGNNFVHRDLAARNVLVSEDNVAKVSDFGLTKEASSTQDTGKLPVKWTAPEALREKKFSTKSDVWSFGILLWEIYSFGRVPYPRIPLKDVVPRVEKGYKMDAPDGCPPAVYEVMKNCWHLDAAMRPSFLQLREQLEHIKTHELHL
Casein kinase I isoform gamma-1 (Homo sapiens), sequence (Q9HCP0 whole entry, looked up, canonical isoform): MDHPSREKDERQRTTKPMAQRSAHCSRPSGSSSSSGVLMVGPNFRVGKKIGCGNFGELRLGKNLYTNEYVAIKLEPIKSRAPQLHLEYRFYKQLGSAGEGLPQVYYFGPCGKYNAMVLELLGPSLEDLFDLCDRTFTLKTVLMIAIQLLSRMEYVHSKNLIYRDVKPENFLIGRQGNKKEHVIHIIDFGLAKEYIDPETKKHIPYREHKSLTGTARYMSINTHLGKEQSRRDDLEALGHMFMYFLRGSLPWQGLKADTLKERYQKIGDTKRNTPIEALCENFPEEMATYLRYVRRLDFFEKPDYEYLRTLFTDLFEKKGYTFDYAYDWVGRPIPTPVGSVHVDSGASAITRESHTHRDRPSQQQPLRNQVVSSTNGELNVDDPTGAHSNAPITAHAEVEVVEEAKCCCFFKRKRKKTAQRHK
Serine/threonine-protein kinase Chk2 (Homo sapiens), sequence (O96017 whole entry): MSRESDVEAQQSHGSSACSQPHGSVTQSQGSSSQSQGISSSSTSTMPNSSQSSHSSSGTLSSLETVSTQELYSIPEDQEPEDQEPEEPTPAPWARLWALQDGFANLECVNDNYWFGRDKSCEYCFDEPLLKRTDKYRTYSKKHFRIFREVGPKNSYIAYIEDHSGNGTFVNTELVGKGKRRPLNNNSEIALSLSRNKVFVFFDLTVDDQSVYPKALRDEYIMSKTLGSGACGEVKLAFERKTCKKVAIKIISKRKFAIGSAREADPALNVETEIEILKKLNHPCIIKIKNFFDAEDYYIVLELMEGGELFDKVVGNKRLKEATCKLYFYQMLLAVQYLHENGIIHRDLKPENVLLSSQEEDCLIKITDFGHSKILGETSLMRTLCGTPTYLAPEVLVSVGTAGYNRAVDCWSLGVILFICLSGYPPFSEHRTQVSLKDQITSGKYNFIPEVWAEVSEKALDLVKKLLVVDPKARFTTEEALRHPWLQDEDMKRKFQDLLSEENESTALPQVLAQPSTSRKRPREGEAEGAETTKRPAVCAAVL
Dual specificity protein kinase CLK2 (Homo sapiens), sequence (P49760 whole entry, looked up): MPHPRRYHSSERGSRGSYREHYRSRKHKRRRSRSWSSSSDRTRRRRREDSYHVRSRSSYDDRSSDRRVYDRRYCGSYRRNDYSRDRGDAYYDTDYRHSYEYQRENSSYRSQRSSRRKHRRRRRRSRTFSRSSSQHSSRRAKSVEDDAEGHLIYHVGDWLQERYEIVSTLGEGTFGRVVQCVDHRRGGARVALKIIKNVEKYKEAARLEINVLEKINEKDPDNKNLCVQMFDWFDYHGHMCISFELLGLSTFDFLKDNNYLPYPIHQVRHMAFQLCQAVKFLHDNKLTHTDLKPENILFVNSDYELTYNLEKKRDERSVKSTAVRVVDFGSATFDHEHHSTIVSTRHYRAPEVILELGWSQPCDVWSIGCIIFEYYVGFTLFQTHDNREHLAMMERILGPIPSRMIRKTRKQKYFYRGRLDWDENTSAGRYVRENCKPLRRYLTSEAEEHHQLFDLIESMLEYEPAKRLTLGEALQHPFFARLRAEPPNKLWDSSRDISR

Regarding `CO[C@H]1[C@@H](OC)C[C@H](C)[C@@H](OC)C2=CC(=O)C=C(NC(=O)/C(C)=C/C=C/[C@H](OC)[C@@H](OC(N)=O)/C(C)=C/[C@@H]1C)C2=O`, the residual activity stood at 100% in assay [1]; 83% in assay [2]; 96% in assay [3]; 87% in assay [4]; 91% in assay [5]; 89% in assay [6]. Also, the residual activity in assay [7] stood at 91%; in assay [8], 94%; in [9], 90%; in [10] it was 81%; in [11], 88%; in assay [12], 111%. Also, the residual activity in [13] was 99%; in assay [14] it was 99%; in [15], 100%; in assay [16] it was 110%; in assay [17], 88%; in assay [18], 89%. Moreover, the residual activity in [19] came out at 108%; in assay [20], 118%.

As for `CN(C)c1ccc(/C=C2\C(=O)Nc3ccccc32)cc1`, the residual activity in [1] was 107%; in [2] it was 93%; in assay [3] it was 90%; in assay [4], 72%; in assay [5], 73%; in assay [6], 36%. Further, the residual activity came to 91% in assay [7]; 74% in [8]; 56% in assay [9]; 21% in assay [10]; 87% in assay [11]; 108% in assay [12]. For the same compound, the residual activity stood at 115% in assay [13]; 96% in [14]; 86% in [15]; 48% in assay [16]; 77% in [17]; 13% in assay [18]. Also, the values for the residual activity in [19] and in assay [20] were 116% and 119%, respectively.

For the compound `CCC(=O)Nc1ccc2ncnc(Nc3cccc(Br)c3)c2c1`, the residual activity in assay [1] worked out at 102%; in [2], 86%; in [3], 85%; in assay [4] it was 87%; in assay [5], 95%; in [6], 87%. In addition, the residual activity in assay [7] was found to be 87%; in assay [8] it was 95%; in assay [9], 97%; in [10], 100%; in assay [11] it was 107%; in [12], 101%. Further, the residual activity is 125% in assay [13]; 90% in assay [14]; 125% in assay [15]; 105% in assay [16]; 76% in assay [17]; 142% in [18]. Also, the results for the residual activity in [19] and in assay [20] were 104% and 93%, respectively.

Regarding `COc1ccc(S(=O)(=O)N(CCO)c2ccccc2CN(C)C/C=C/c2ccc(Cl)cc2)cc1`, the residual activity in assay [1] was 87%; in assay [2], 113%; in [3], 92%; in assay [4], 89%; in assay [5], 103%; in assay [6], 73%. For the same compound, the residual activity in assay [7] amounted to 103%; in [8] it was 75%; in assay [9] it was 87%; in [10], 66%; in [11], 89%; in assay [12] it was 94%. Further, the residual activity in [13] was determined as 106%; in assay [14], 95%; in assay [15], 127%; in [16], 102%; in assay [17] it was 89%; in assay [18] it was 86%. Further, the residual activity was found to be 115% in [19] and 84% in assay [20].

On to `Cc1ccc(NC2=CC(=O)c3sc(C)nc3C2=O)cc1`, for which the residual activity worked out at 104% in assay [1]; 106% in assay [2]; 96% in [3]; 87% in [4]; 96% in assay [5]; 82% in assay [6]. Further, the residual activity in assay [7] is 97%; in assay [8], 88%; in [9] it was 96%; in assay [10], 88%; in [11] it was 100%; in assay [12] it was 101%. Besides, the residual activity in [13] is 100%; in assay [14] it was 107%; in assay [15], 111%; in assay [16], 109%; in assay [17], 95%; in [18], 88%. In addition, the figures for the residual activity in [19] and in [20] were 98% and 95%, respectively.

Consider `O=C(Nc1cccc(Nc2nccc(Nc3cccc(C(F)(F)F)c3)n2)c1)C1CC1`, for which the residual activity in [1] stood at 89%; in [2], 79%; in [3], 72%; in assay [4], 77%; in assay [5] it was 81%; in assay [6], 48%. For the same compound, the residual activity in assay [7] worked out at 93%; in assay [8], 94%; in assay [9], 82%; in assay [10], 78%; in [11] it was 75%; in assay [12] it was 109%. The residual activity was 108% in assay [13]; 72% in assay [14]; 71% in [15]; 82% in assay [16]; 76% in assay [17]; 9% in [18]. In addition, the values for the residual activity in assay [19] and in assay [20] were 115% and 100%, respectively.

Regarding `COc1cc2ncnc(N3CCN(C(=O)Nc4ccc(Oc5ccccc5)cc4)CC3)c2cc1OC`, the residual activity in assay [1] is 94%; in assay [2], 48%; in [3], 82%; in [4], 80%; in [5], 96%; in assay [6], 96%. For the same compound, the residual activity in assay [7] was 88%; in assay [8] it was 79%; in assay [9], 78%; in assay [10], 89%; in [11] it was 87%; in [12], 105%. Moreover, the residual activity in assay [13] stood at 111%; in assay [14] it was 65%; in assay [15], 84%; in assay [16] it was 55%; in assay [17], 64%; in [18] it was 68%. Moreover, the results for the residual activity in assay [19] and in assay [20] were 109% and 113%, respectively.

For the compound `COc1cc2ncnc(Nc3ccc(NC(=O)c4ccccc4)cc3)c2cc1OC`, the residual activity in [1] came to 111%; in assay [2] it was 100%; in assay [3], 97%; in assay [4] it was 99%; in assay [5], 34%; in assay [6], 8%. Moreover, the residual activity in assay [7] was determined as 92%; in [8], 78%; in [9], 79%; in assay [10], 69%; in [11] it was 98%; in [12] it was 111%. Also, the residual activity in assay [13] came out at 110%; in assay [14], 107%; in [15], 107%; in [16], 82%; in assay [17] it was 83%; in [18] it was 39%. In addition, in assay [20], the residual activity was 92%.

`CC[n+]1c(/C=C/N(C)c2ccccc2)n(-c2ccccc2)c2ccc(-c3nc4ccccc4s3)cc21`: the residual activity in [1] was 119%; in [2] it was 125%; in [3], 94%; in assay [4], 83%; in assay [5], 92%; in assay [6], 80%. The residual activity in assay [7] was determined as 84%; in assay [8] it was 100%; in [9], 87%; in [10], 93%; in assay [11], 109%; in [12], 105%. Besides, the residual activity was 134% in assay [13]; 90% in assay [14]; 109% in assay [15]; 108% in assay [16]; 91% in assay [17]; 58% in assay [18]. In addition, the residual activity in assay [19] was determined as 103%; in [20] it was 95%.

Take `Cc1cccc(-c2[nH]c(C(C)(C)C)nc2-c2ccc3c(c2)OCO3)n1`: the residual activity came to 98% in [2]; 88% in [3]; 92% in assay [4]; 91% in assay [5]; 97% in assay [6]; 101% in assay [7]. The residual activity in assay [8] came out at 100%; in assay [9] it was 69%; in assay [10], 33%; in [12] it was 132%; in [17] it was 90%; in [18], 145%.

`c1ccc(-c2n[nH]cc2-c2ccnc3ccccc23)nc1`: the residual activity in [1] was 103%; in assay [2], 67%; in assay [3], 89%; in assay [4], 91%; in assay [5], 90%; in [6], 88%. The residual activity in assay [7] came out at 89%; in [8], 47%; in assay [9], 25%; in assay [10], 2%; in [11], 104%; in assay [12] it was 105%. The residual activity in assay [16] is 86%; in assay [17], 86%; in assay [18] it was 132%.

In the case of `Cn1nc2c3c(cccc31)C(=O)c1ccccc1-2`, the residual activity in [1] came out at 94%; in assay [2], 90%; in assay [3], 94%; in assay [4] it was 75%; in assay [5], 75%; in assay [6], 40%. The residual activity amounted to 99% in [7]; 82% in assay [8]; 15% in assay [9]; 1% in assay [10]; 87% in [11]; 59% in assay [12]. Moreover, the residual activity in assay [13] stood at 99%; in [14], 65%; in assay [15], 86%; in assay [16], 83%; in [17], 76%; in [18], 66%. Moreover, the residual activity in assay [19] came out at 101%; in assay [20], 90%.

Turning to `O=C(Nc1cccc(Nc2cc(Nc3cccc(C(F)(F)F)c3)ncn2)c1)C1CC1`, the residual activity in assay [1] is 85%; in [2], 62%; in assay [3], 89%; in assay [4] it was 86%; in assay [5] it was 97%; in assay [6], 74%. For the same compound, the residual activity in [7] was determined as 85%; in assay [8], 66%; in assay [9], 85%; in [10] it was 54%; in [11] it was 107%; in assay [12], 104%. The residual activity is 114% in assay [13]; 103% in assay [14]; 99% in [15]; 101% in [16]; 89% in assay [17]; 32% in assay [18]. Moreover, the residual activity in [19] turned out to be 114%; in assay [20], 96%.

Regarding `NC(=O)c1ccc2[nH]c(-c3ccc(Oc4ccc(Cl)cc4)cc3)nc2c1`, the residual activity in assay [1] was found to be 81%; in assay [2], 78%; in assay [3], 91%; in assay [4], 97%; in assay [7], 78%; in assay [8], 57%. Also, the residual activity in assay [9] came to 83%; in assay [10], 83%; in assay [11], 100%; in [12] it was 92%; in [13], 92%; in [14] it was 102%. For the same compound, the residual activity in assay [15] is 101%; in assay [16], 104%; in assay [17], 89%; in assay [18] it was 82%; in [19], 105%; in assay [20] it was 102%.

As usually defined, the residual activity is the signal under treatment as a percentage of the control signal.
